Results filed as inconclusive are left out. A number with no mark means an inactive call. Calls come from the whole dose curve; as a rule, active = well fitted cell-killing curve with a large enough effect in the repeat runs; inconclusive = weak or mixed curves; inactive = flat fitted curve, though single readings scatter.
assay: qHTS assay to identify small molecule antagonists of the estrogen related receptor (ERR) signaling pathway - cell viability counter screen (AID 1224818); conditions: ERR reporter cell line viability counter screen; series mostly up to 46.1 µM; viability change, negative = cytotoxic: at the top concentration
Source text: National Center for Advancing Translational Sciences [NCATS]
NIH Chemical Genomics Center [NCGC]
U.S. Environmental Protection Agency [EPA]
National Institutes of Environmental Health Sciences [NIEHS]
National Toxicology Program [NTP]
U.S. Food and Drug Administration [FDA]
Estrogen related receptors (ERRs), the first orphan nuclear receptors discovered, play an important role in the control of cellular energy metabolism. ERRs are required for high-energy production in response to the environmental challenges. ERR-alpha was also identified as an adverse marker for breast cancer progression; ERR-alpha-positive tumors have a poor prognosis. To screen and to identify environmental compounds that perturb the ERR signaling pathways could provide valuable information for potential therapeutic or preventive measures in the treatment of metabolic disease. To differentiate true ERR antagonists or agonist from cytotoxic substances, the assay is multiplexed with cell viability assay.
Tox21 Assay Protocol Summary:
The ERR cells were dispensed at 2,000 cells/5 ul/well in 1536-well white plates using a Multidrop dispenser. After the assay plates were incubated at a 37 C/5% CO2 incubator for 6 hours, 23 nL of compounds dissolved in DMSO, positive and negative controls or DMSO only was transferred to the assay plate by a pin tool. The plates were incubated at 37 C for 17.5 hours. 1 ul/well of CellTiter-Fluor reagent was added into the assay plates using a Flying Reagent Dispenser. After 30 min incubation at 37 C/5% CO2, the fluorescence intensity in the plates was measured using a ViewLux plate reader.
% is set by controls: 0 for no effect and ±100 for the full control effect.

Q: Which “viability change, negative = cytotoxic” value does the source give for `COc1ccccc1N1CCN(CC(O)COc2cccc3ccccc23)CC1` (stereo not drawn) here?
A: -18.8%

Q: Which “viability change, negative = cytotoxic” value does the source give for `CC(C)COCC(CN(Cc1ccccc1)c1ccccc1)N1CCCC1` (stereo not drawn) here?
A: 13.8%

Q: With `C=CCc1ccccc1OCC(O)CNC(C)C` (stereo not drawn) as the compound, how does the “viability change, negative = cytotoxic” value read?
A: 6.19%

Q: With `CCOC(=O)C1=C(C)NC(C)=C(C(=O)OC)C1c1cccc(Cl)c1Cl` (stereo not drawn) as the compound, how does the “viability change, negative = cytotoxic” value read?
A: -20.6%

Q: For `NC1[C@H]2CN(c3nc4c(cc3F)c(=O)c(C(=O)O)cn4-c3ccc(F)cc3F)C[C@@H]12` (stereo partly drawn), which “viability change, negative = cytotoxic” value is on record?
A: -11.8%

Q: Which “viability change, negative = cytotoxic” value does the source give for `C[C@H]1c2cccc(O)c2C(O)=C2C(=O)[C@]3(O)C(O)=C(C(N)=O)C(=O)[C@@H](N(C)C)[C@@H]3[C@@H](O)[C@@H]21` here?
A: 15.6%

Q: Which “viability change, negative = cytotoxic” value does the source give for `Nc1nc2ccc([N+](=O)[O-])cc2s1` here?
A: -17.3% [at 92.2 µM]

Q: Which “viability change, negative = cytotoxic” value does the source give for `Cc1ccc(Cl)c(Nc2ccccc2C(=O)O)c1Cl` here?
A: -2.18%

Q: With `CN1C(=O)c2ccccc2C1=O` as the compound, how does the “viability change, negative = cytotoxic” value read?
A: -1.3% [at 92.2 µM]

Q: Which “viability change, negative = cytotoxic” value does the source give for `O=C(O)CCc1nc(-c2ccccc2)c(-c2ccccc2)o1` here?
A: 11%

Q: With `CN(C)CCC=C1c2ccccc2C=Cc2ccccc21` as the compound, how does the “viability change, negative = cytotoxic” value read?
A: -2.72%

Q: For `OCCN1CCN(CCCN2c3ccccc3Sc3ccc(Cl)cc32)CC1`, which “viability change, negative = cytotoxic” value is on record?
A: -22.7%

Q: For `O=C(CCc1ccc(O)cc1)c1c(O)cc(O)cc1O`, which “viability change, negative = cytotoxic” value is on record?
A: -13.7%

From PubChem BioAssay (Tox21)
